High-throughput results deposited in PubChem by National Center for Advancing Translational Sciences (NCATS).
Compounds with a hit are over-represented: about 1.6% of the library has one in this group of screens.
12-LOX inh – Primary qHTS assay for inhibitors of human arachidonate 12S-lipoxygenase (ALOX12): Round 2; Polyunsaturated fatty acid lipoxygenase ALOX12 (Homo sapiens), P18054; purified 12hLO, xylenol orange hydroperoxide absorbance; Potency, µM (highest dose often 108 µM), most hits filed as inhibitors; hit rate 1.1% among 580,000
Target sequence (P18054 whole entry, looked up): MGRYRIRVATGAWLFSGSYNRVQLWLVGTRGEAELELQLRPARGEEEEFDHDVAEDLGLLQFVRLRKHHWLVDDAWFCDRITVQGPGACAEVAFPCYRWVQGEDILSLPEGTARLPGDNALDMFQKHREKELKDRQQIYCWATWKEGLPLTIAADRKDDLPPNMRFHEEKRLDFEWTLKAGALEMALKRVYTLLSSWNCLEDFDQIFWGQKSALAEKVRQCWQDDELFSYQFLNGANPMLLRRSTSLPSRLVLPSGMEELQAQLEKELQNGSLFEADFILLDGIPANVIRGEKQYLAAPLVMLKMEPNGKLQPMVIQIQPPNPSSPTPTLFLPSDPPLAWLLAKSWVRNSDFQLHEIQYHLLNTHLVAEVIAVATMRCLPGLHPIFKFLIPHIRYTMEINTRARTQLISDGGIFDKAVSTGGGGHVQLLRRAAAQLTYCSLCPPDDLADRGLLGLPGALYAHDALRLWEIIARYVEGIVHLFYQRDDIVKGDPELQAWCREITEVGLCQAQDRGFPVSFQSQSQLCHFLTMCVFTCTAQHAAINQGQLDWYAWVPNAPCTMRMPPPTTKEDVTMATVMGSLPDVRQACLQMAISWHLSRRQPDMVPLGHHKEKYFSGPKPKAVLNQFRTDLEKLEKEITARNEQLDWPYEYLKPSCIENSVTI
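Hydroperoxide product was detected by ferrous iron/xylenol orange as the 573 to 405 nm absorbance ratio. Arachidonic acid at 40 uM (final) was turned over for 30 min at room temperature by 150 nM human 12hLO, pH 7.0 Hepes buffer, after 15 min compound preincubation.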
Mito fusion act – qHTS Assay for Small Molecule Inhibitors of Mitochondrial Division or Activators of Mitochondrial Fusion. S. cerevisiae fusion-defective mutant growth rescue, CellTiterGlo 48 h. Potency, µM (doses to about 46.1 µM), usual class: activators. hit rate 0.23% among 320,000; also: nearly all actives have a fitted effect of over 45% in size
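Growth-rescue viability read-out: after 48 h at the non-permissive 37C in glycerol/ethanol YPEG, yeast mitochondrial fusion mutants are measured by CellTiterGlo luminescence; compounds (23 nl pinned per well) restoring growth score as division inhibitors or fusion activators.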
FUS yeast rescue – qHTS for Suppressors of FUS Proteinopathy: Primary screen using FUS-linked yeast assay; S. cerevisiae FUS-expressing, growth rescue, OD600, 24 h; Potency, µM (series often up to 76.6 µM), most hits filed as activators; hit rate 0.24% among 390,000; AID 1347120, 2019; also: nearly all actives have a fitted effect of over 55% in size
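Galactose (2%) drives FUS expression in yeast precultured in raffinose; seeding density OD 0.005. Test compounds incubated 24hr at 30C and 99% humidity before absorbance at 600 nm was measured.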
gsp agonist – qHTS for Agonist of gsp, the Etiologic Mutation Responsible for Fibrous Dysplasia/McCune-Albright Syndrome: qHTS. gsp mutant cells, cAMP HTRF, 30 min. Potency, µM (highest dose often 76.9 µM), usual class: activators. hit rate 0.13% among 340,000; active = well fitted activation curve with a large enough effect; inconclusive = small, poorly fitted or top-dose-only effect, or another doubt; inactive = no such curve, though single readings can be large or run the other way; cell line not stated here;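 also: phosphodiesterase inhibitor Ro 20-1724 added with compounds to block cAMP breakdown; nearly all actives have a fitted effect of over 60% in size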
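Cells in DMEM/10% FBS with G418 were pretreated with compounds in DMSO plus […] (300 uM stock) for 30 min at 37C. cAMP was measured by HTRF (cAMP-d2 plus anti-cAMP antibody-K) after 30 min at room temperature.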
gsp antag – qHTS for Antagonists of gsp, the Etiologic Mutation Responsible for Fibrous Dysplasia/McCune-Albright Syndrome: qHTS | gsp-mutant cells, cAMP HTRF, 30 min | Potency, µM (doses to about 76.9 µM), most hits filed as inhibitors | hit rate 0.4% among 340,000; calls by dose curve; cell line not stated here;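 also: intracellular cAMP measured with PDE inhibitor Ro 20-1724 present during compound exposure; nearly all actives have a fitted effect of over 65% in size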
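Cells in G418 medium, seeded 16-24 h, 37C; buffer exchange to DPBS + 1 mM CaCl2, 0.5 mM MgCl2, 0.05% BSA; cpds in DMSO + […] (300 uM stock), 30 min 37C; HTRF cAMP detection.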
Hits are given with their value; 0 = inactive; ? = inconclusive; - = no result shown; [ ] = remark or other dose. Unless noted, calls follow the shape of the dose curve; as a rule, active = well fitted curve in the direction sought with a large enough effect; inconclusive = small, poorly fitted or top-dose-only effect, or another doubt; inactive = no such curve, though single readings can be large; an effect the other way counts as inactive or inconclusive.

SMILES	12-LOX inh	Mito fusion act	FUS yeast rescue	gsp agonist	gsp antag
Cc1ccc(/C=C/C(=O)N2CCN(S(=O)(=O)c3ccc(C)c(C)c3)CC2)o1	18µM	0	-	0	0
CC(C)c1ccc(C2CC(=O)N3CN(Cc4ccco4)CSC3=C2C#N)cc1 (stereo not given)	?	0	0	0	?
O=C(CNc1cc(S(=O)(=O)N2CCOCC2)ccc1N1CCCC1)Nc1ccc(Cl)cc1	0	-	?	0	0
COc1ccc(NC(=O)c2cc3c(C)nn(CC(C)C)c3s2)cc1S(=O)(=O)N1CCOCC1	0	-	-	-	-
C/C(=N\NC(=S)NCc1ccccc1)c1ccc(C)o1	15.8µM	0	0	0	0
CC(=O)Nc1ccc(S(=O)(=O)N2CCN(C(=O)C3COc4ccccc4O3)CC2)cc1 (stereo not given)	0	0	0	0[15.4 µM]	0
COc1ccc(NC(=O)CN(C)C(=O)c2cccc(S(=O)(=O)N3CCN(c4ccc(F)cc4)CC3)c2)cc1	0	-	22.4µM	0	0
CC(=O)Nc1ccc(NC(=O)c2cc(-c3cc(C)cc(C)c3O)n[nH]2)cc1	0	0	0	0	0
O=S(=O)(c1ccc(-c2csc(Nc3cccc4ccccc34)n2)cc1)N1CCCCC1	16µM	-	-	-	-
O=C(Cc1ccc(O)cc1)N1CC(CNc2ccccc2)C2(C1)CN(c1ccccc1)C2 (stereo not given)	0	-	-	-	-
Cc1nc2cc(F)cc(C(=O)NCC(C)N(C)c3ccccc3)c2nc1C (stereo not given)	0	-	-	-	-
O=C(O)c1ccc(N/C(=N\S(=O)(=O)c2ccc(Cl)cc2)c2ccccc2)cc1	0	0	0	0	0
COc1cc(F)c(S(=O)(=O)N2CCC(C(N)=O)CC2)cc1OC	0	-	-	-	-
FC(F)(F)c1ccccc1CN1CCC(Cc2ccccc2)CC1	0.71µM	0	0	0	0
Cn1c2ccccc2c2cc(/C=N/NC(=O)c3cc(O)ccc3O)ccc21	35µM	0	0	0[15.4 µM]	0
Cc1ccc([N+](=O)[O-])cc1N=Nc1c(-c2ccc([N+](=O)[O-])cc2)[nH]n(C(N)=S)c1=O	-	0	0	0	12.6µM
CN(C)c1ccc(CN2CCC3(COc4ccccc4C(=O)N3)C2)cc1 (stereo not given)	0	-	-	-	-
C(=C\c1ccco1)/c1ccc2ccccc2n1	40µM	0	0	0[15.4 µM]	0
Cc1nc2ccc(S(=O)(=O)CCC(=O)Nc3ccc(F)cc3C)cc2s1	22.4µM	-	0	-	-
O=C(NC1CCN(Cc2ccccc2)CC1)c1cc(S(=O)(=O)N2CCOCC2)ccc1Cl	0	-	0	0	50µM
COc1ccc(C(=O)/C(=C/O)N=Nc2ccc(F)cc2)cc1	11µM	0	0	0	?
NC(=O)NC(=O)COC(=O)c1cc(Cl)ccc1Cl	0	-	-	-	-
CCc1ccc(C(=O)Oc2ccc(-c3ccccc3)cc2)cc1	0	-	-	-	-
CN(Cc1nc2ccsc2c(=O)[nH]1)C(=O)COc1cccc(F)c1	5.01µM	-	-	-	-
COc1cccc(Nc2nc(-c3cc4cc(OC)ccc4oc3=O)cs2)c1	0	-	-	-	-
SMILES	12-LOX inh	Mito fusion act	FUS yeast rescue	gsp agonist	gsp antag
CSC1CCCCC1(O)CSc1nc2c(cc1C#N)CCCC2 (stereo not given)	7.08µM	0	0	0	0
COc1cc(OC)c2c(-c3ccccc3)cc(=O)oc2c1C(CC(=O)N1CCCC1)c1ccc2c(c1)OCO2 (stereo not given)	50µM	0	?	-	0
CSc1ccc(-c2ccccc2C=O)cc1	0[12.5 µM]	-	-	-	-
O=C(Cc1cccc(F)c1)Nc1ccccc1C(F)(F)F	0	-	-	-	-
CCOc1cc(C(c2c(C)[nH]c3ccccc23)c2c(C)[nH]c3ccccc23)ccc1O	7.9µM	-	-	-	-
Cc1nccc(-c2cccc(NC(=O)c3cc[n+]([O-])cc3)c2)n1	0	-	-	-	-
COc1ccc(C(=O)NNC(=S)NC(=O)/C=C/c2cccs2)cc1	?	0	0	0	0
CN(C)CCN(C(=O)c1ccc2c(c1)OCCO2)c1nc2ccc(Cl)cc2s1	0	0	0	0[15.4 µM]	0
O=C1C(=C(I)I)c2ccccc2-c2ccccc21	5.6µM	-	-	0	?
COC1=CC(=O)CC(C)C12Oc1cc(OC)cc(OC)c1C2=O (stereo not given)	0	0	0	0	0
O=C(NC(=S)Nc1ccccc1N1CCOCC1)c1ccc(-c2ccccc2F)o1	25µM	0	0	0	0
CCc1ccccc1NS(=O)(=O)c1ccc(OC)c2ncccc12	0	0	0	0	28µM
CCc1ccc(C(=O)N(CC#N)C2CC2)cc1	0	-	-	-	-
Cc1ccc(C(=O)c2sc(Nc3cccc(Cl)c3C)nc2N)cc1	28.2µM	-	-	-	-
COc1ccc(C(=O)Nc2cc3c(cc2N2CCCC2)n(C)c(=O)c(=O)n3C)cc1OC	0	-	0	-	-
CCc1c(C(=O)O)[nH]c2ccc(Br)cc12	0	0	0	4µM	0
CCOc1ccc(C(=O)NC(=S)Nc2ccccc2N2CCC(C)CC2)cc1[N+](=O)[O-]	35µM	0	?	0	0
COc1cc(OC)c(C2=CCN(S(=O)(=O)N3CCCCCC3)CC2)c(OC)c1	0	-	-	-	-
COc1ccc(NC(=S)N/C(=N/S(=O)(=O)c2ccc(C)cc2)c2ccccc2)cc1	?	0	0	0	0
COc1ccccc1/C=N/OCc1ccccc1C#N	0	-	-	-	-
O=C(O)c1ccc(Nc2nc(-c3cc4ccccc4oc3=O)cs2)cc1O	39.8µM	0	0	0[15.4 µM]	?
O=c1oc2ccc(Cl)cc2cc1-c1csc(Nc2ccccc2)n1	20µM	-	-	-	-
Cc1csc2nc(COc3cccc(NC(=O)c4ccccc4F)c3)cc(=O)n12	0	-	0	-	-
CCCCCCOc1ccc(C=O)cc1	0	-	-	-	-
COCCN1CCCN(C(=O)c2ccc(F)c(F)c2)c2ccccc21	44.7µM	-	-	-	-
SMILES	12-LOX inh	Mito fusion act	FUS yeast rescue	gsp agonist	gsp antag
CC(=O)c1ccc(NC(=O)CSc2nnc(Cn3cnc4ccccc43)o2)cc1	0	0	0	0[15.4 µM]	0
Cc1ccc(S(=O)(=O)Nc2ccccc2N=Cc2ccc([N+](=O)[O-])cc2[N+](=O)[O-])cc1	25.1µM	-	-	0	0
S=C1NCCc2ccccc2C1c1ccccc1 (stereo not given)	35µM	0	0	0	0
S=c1[nH]c2ccccc2n2cccc12	?	0	0	22µM	0
Cc1ncc(-c2ccc(S(=O)(=O)Nc3ccccc3)cc2)o1	0	-	-	-	-
Cc1c(OCC(=O)Nc2ccc(Cl)cc2)c(=O)ccn1CCO	0	-	-	-	-
N#C/C(=C/c1cccc(O)c1)C(=O)c1c[nH]c2cc(F)ccc12	16µM	-	-	-	-
